According to PubChem BioAssay (NCI):
About 83,000 compounds went through this panel and 20% of them were active in at least one assay; those are over-represented in the sample as a whole.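 A percent growth of 40 corresponds to 60% growth inhibition; 0 means no net growth; -100 means all cells died. Active threshold: below 10.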 Values without a mark were called inactive. Activity calls are given as the source filed them.

Tested on: NCI-H522 lung
Test: NCI-60 one-dose screen, 48 h (100 = growth as untreated, 0 = no growth, -100 = all killed)
Settings: 10 µM unless noted
Description: Growth inhibition of the NCI-H522 human Non-Small Cell Lung tumor cell line is measured as a screen for anti-cancer activity. Cells are grown in 96 well plates and exposed to the test compound for 48 hours. Compounds are tested at a single concentration, which is 10^-5 M for most compounds. The reported endpoint is percent growth (GI% or GIPRCNT), where numbers from 0 - 100% represent growth inhibition, and numbers from -100% - 0 represent cell death. For example, a value of 40 represents 60% growth inhibition. A value of 0 means no net growth occurred over the course of the experiment. A value of -40 indicates 40% of cells at the beginning of the experiment died by the end of the experiment. A value of -100 means all cells are dead at the end of the experiment.
NCI-60 Human Tumor Cell Lines Screen was performed using the standard one-dose NCI protocol, which is described in more detail at https://dtp.cancer.gov/discovery_development/nci-60/default.htm.
Compounds with GIPRCNT values below 10 were considered active. Activity score was based on GIPRCNT using the following formula: […]
Score is 0 for GIPRCNT values of 100 or above, 50 for GIPRCNT values of 0, and 100 for GIPRCNT values of -100.

SMILES	growth
CCOc1cccc(/C=N\Nc2nc(=O)cc(C(=O)OC)s2)c1O	79.3%
COC(=O)[C@H](NC(=O)C1(C)CCC[C@]2(C)[C@H]3C[C@H]4C(C(C)C)=C[C@]3(CC[C@@H]12)[C@@H]1C(=O)CCC(=O)[C@@H]14)C(C)C (stereo not given in full)	102%
CC(=O)Nc1nc2c(s1)CCc1c-2cn(S(=O)(=O)c2ccccc2)c1-c1ccccc1	54.5%
COc1cc(/C=C2\CN(C)C/C(=C\c3cc(CN4CCCC4)c(O)c(OC)c3)C2=O)cc(CN2CCCC2)c1O	34.7%
Cn1nc(C(C)(C)C)cc1NC(=O)Cc1ccc(/C=C2\C(=O)Nc3ccccc32)cc1	45%
CCCCc1c(CCC)c(=N)c2ccccc2n1C	100%
CC1(C)CC2(C)OC2C2(C1)N=NC(=Nc1ccccc1)O2 (stereo not given)	15.1%
CN1CCN(c2nc(Nc3ccc(O)cc3)nc3ccccc23)CC1	37.5%
COc1cccc(C(=O)NC(c2ccc(C)cc2)c2cc(Cl)c3cccnc3c2O)c1 (stereo not given)	9.38% (active)
CCC(C)(C)C(=O)O[C@H]1C[C@@H](C)C=C2C=C[C@H](C)[C@H](CC[C@@H]3CC=CC(=O)O3)[C@H]21	39.4%
COc1ccc(C)c2sc(N(Cc3cccnc3)C(=O)c3ccc(C#N)cc3)nc12	-22.2% (active)
C#CCn1cc(C=C2C(=O)NC(=O)NC2=O)c2cc(Cl)ccc21	71.7%
COc1cc(C2C3=C(COC3=O)N(CCO)c3cc4c(cc32)CCC4)cc(OC)c1O (stereo not given)	-24.5% (active)
COc1ccc(C2NCCc3c2[nH]c2ccccc32)cc1CN1CCN(c2ccc(F)cc2)CC1 (stereo not given)	40.8%
CCC1=C[C@@H]2CN(C1)Cc1c([nH]c3ccccc13)[C@@](C(=O)OC)(c1cc3c(cc1OC)N(C)[C@H]1[C@@](O)(C(=O)OC)[C@H](OC(C)=O)[C@]4(CC)[C@@H]5C[C@@H]5CN5CC[C@]31[C@@H]54)C2	-14.5% (active)
CNCCNc1nc2ccccc2c2c(=O)c3cc(F)ccc3sc12	33.8%
O=C(/C=C/c1ccc(Cl)cc1)c1ccc(Nc2nc(NCCO)nc(N3CCOCC3)n2)cc1	87.2%
CCCCC1CCc2cccc3c(SCC(=O)N(C)c4ccc(Cl)cc4)cc[n+]1c23 (stereo not given)	97.5%
COc1ccc2c(c1)C=C1CSCC3=Cc4cc(OC)ccc4OC13O2	15.1%
CC(C)CCOc1ccc(-c2n[nH]c(C(F)(F)F)c2-c2cncc(C#N)c2)c(O)c1	-6.89% (active)

SMILES	growth
O=S1(=O)CCN(Cc2ccccc2)CC1	104%
COc1ccccc1N1CCN(C(CNS(=O)(=O)c2ccc(Cl)cc2)c2cccnc2)CC1 (stereo not given)	110%
COc1ccc(CSc2nnc(SCC(=O)Nc3ccc(Cl)cc3)s2)cc1	67.7%
CCCCN1CCN(c2ccc3nc(-c4ccc5nc(-c6ccc(C(F)(F)F)cc6)[nH]c5c4)[nH]c3c2)CC1	-38.2% (active)
CCN1C(=O)N(CC)C2C1NN=c1s/c(=C3\C(=O)N(C(C)C)c4ccccc43)c(=O)n12 (stereo not given)	-3.38% (active)
CS(=O)(=O)Nc1ccc(C(=O)NC(C(=O)NO)c2ccc(-c3cccc(F)c3)cc2)cc1 (stereo not given)	30%
COc1ccc(-c2cn[nH]c2-c2ccc(OC)c(O)c2)cc1	45.6%
CCN1C(=O)N(c2ccccc2)C2NN=c3s/c(=C4\C(=O)N(C(C)C)c5ccccc54)c(=O)n3C21 (stereo not given)	14.7%
CC(C)(C)c1ccc(C2CC(=O)C3=C(C2)Nc2ccccc2N(C(=O)c2ccccc2Cl)C3c2ccc(F)cc2)cc1 (stereo not given)	14.7%
CC[C@]1(O)C[C@@H]2CN(CCc3c([nH]c4ccccc34)[C@@](C(=O)OC)(c3cc4c(cc3OC)N(C)[C@H]3[C@@](O)(C(=O)OC)[C@H](OC(C)=O)[C@]5(CC)C=CCN6CC[C@]43[C@@H]65)C2)C1	4.5% (active)
Cc1cccc(NC(=O)c2sc3nc4c(cc3c2N)CCCC4)c1C	-6.44% (active)
O=S(=O)(c1ccc(NC(=S)NC23CC4CC(CC(C4)C2)C3)cc1)N1CCCCC1	74.3%
COc1ccc(-n2c(C(O)c3ccccc3)n[nH]c2=S)cc1 (stereo not given)	89.7%
Fc1ccc(Oc2ccc(Nc3ncnc4onc(-c5ccccc5)c34)cc2)cc1	90.5%
N#C/C(=C\c1c(-c2ccccc2)[nH]c2ccccc12)S(=O)(=O)c1ccccc1	54.9%
CCN(CC)CCCNc1ccnc2cc3ccccc3cc12	51.8%
CCOC(=O)c1c2c(c(C)n1Cc1ccc(OC)cc1)-c1oncc1CC2	99.3%
O=C(CCc1nnc2sc(-c3ccc(Cl)cc3Cl)nn12)c1nc2ncccc2[nH]1	-47.9% (active)
O=Cc1cc2ccccc2nc1Nc1nccs1	83.1%
COCCN(C(=O)Cc1cccs1)C(C(=O)NCc1ccc(OC)cc1)c1ccc(C(C)C)cc1 (stereo not given)	80.7%
